Compound activity as filed in PubChem.
Shown are actives, neighbours in structure and some others; about 5.4% of the full set was active somewhere.
MIN6 prolif – inducers of MIN6 beta-cell proliferation, primary screen, ATP luminescence, uHTS; MIN6 cells proliferation, ATPlite luminescence, 48 h; cells starved in 0.2% serum; 100% = growth in 10% serum; proliferation, % at 10 µM; 330,000 tested, 0.29% active;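 active = compounds whose signal lies at least 3.5 SD above the mean of all wells on their plate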;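 note: 0% = DMSO-treated cells in low-serum medium and 100% = 10% serum control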
Exocytosis inh – LAMP-1 surface exposure blockers, TALL-104 cells – cell-based, flow cytometry, MLPCN library, primary screen; TALL-104 LAMP-1 surface exposure; cells stimulated with thapsigargin and PMA; inhibition, % at 10 µM; 360,000 tested, 0.66% active; AID 651702, 2012;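 active = inhibition above about 55%, limit read from the data; inconclusive = no clear call, values can overlap the other calls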
GASC-1 inh – inhibitors of GASC-1 histone demethylase, primary screen, biochemical, fluorescence, DELFIA europium | GST-JMJD2C(1-420) H3K9me3 demethylation | inhibition, % at 2.35 µM | 330,000 tested, 0.069% active | AID 2099, 2009;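 active = more than half of a compound's replicate wells show inhibition beyond 50%, single wells judged on their own value; inconclusive = some, but no more than half, of replicates pass 50% inhibition; inactive = no replicate passes 50% inhibition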;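 note: signal counts dimethyl H3K9 product captured on neutravidin plate; 0% = median of DMSO wells and 100% = 0.3 times that DMSO median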
Target sequence (Q9H3R0 1-420 limits assumed): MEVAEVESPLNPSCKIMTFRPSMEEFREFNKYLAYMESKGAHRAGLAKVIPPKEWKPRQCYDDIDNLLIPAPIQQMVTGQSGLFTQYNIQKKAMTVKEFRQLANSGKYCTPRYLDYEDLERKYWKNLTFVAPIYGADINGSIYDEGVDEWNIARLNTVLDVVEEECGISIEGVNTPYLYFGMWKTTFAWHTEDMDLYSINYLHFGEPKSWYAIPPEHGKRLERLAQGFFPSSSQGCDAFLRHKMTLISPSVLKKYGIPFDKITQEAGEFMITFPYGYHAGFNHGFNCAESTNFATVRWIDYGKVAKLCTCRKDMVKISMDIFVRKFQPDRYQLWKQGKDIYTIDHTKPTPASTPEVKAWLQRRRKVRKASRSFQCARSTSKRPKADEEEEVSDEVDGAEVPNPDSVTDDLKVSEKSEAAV
SMARCA2 act – SMARCA2 (BRM) function activators, primary screen, cell-based, luminescence, high throughput; MG213 cells, MMTV-luciferase reporter, dexamethasone, overnight; 370,000 tested, 1% active; activation, % at 9.1 µM; in the data active = activation above about 7.8%;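 note: 0% = vehicle wells and 100% = reference activator wells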
ALR inh – inhibitors of human ALR sulfhydryl oxidase, primary screen, biochemical, H2O2 detection, HRP-luminol luminescence, single point; FAD-linked sulfhydryl oxidase ALR (Homo sapiens), P55789; purified ALR, DTT oxidation; inhibition, % (no concentration beside the values); 290,000 tested, 3.8% active;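 active = mean replicate inhibition above about 79%, with every replicate also reaching it, limit read from the data; inconclusive = only one of the two criteria met; inactive = mean below limit and not every replicate reaching it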
Target sequence (P55789 whole entry, looked up): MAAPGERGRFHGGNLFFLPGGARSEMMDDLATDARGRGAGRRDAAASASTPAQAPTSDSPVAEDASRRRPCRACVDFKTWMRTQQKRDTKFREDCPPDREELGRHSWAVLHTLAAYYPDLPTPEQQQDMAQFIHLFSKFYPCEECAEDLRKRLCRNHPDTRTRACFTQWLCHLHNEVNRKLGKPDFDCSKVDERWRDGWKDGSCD
M18AAP inhibitor – PfM18AAP inhibitors, malaria aminopeptidase, primary screen, biochemical, QFRET, recombinant enzyme; H-Glu-NHMec fluorogenic cleavage; inhibition, % at 7.35 µM; 290,000 tested, 1.2% active;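 active = inhibition above the campaign mean inhibition over all tested compounds plus 3 SD, cut at about 28% in these data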;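 note: 0% = plate median of test compound wells and 100% = 2 mM ZnCl2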
SMARCA2 conf – SMARCA2 (BRM) function activators, confirmation, cell-based, luminescence, triplicate | shares compounds with SMARCA2 act | MG213 cells, MMTV-luciferase with dexamethasone, overnight; MG213 cells expressing E1A, Rb sequestered; DMSO wells 0%, reference activator 100% | activation, % at 9.1 µM | 3,500 tested, 30% active | AID 652260, 2013;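 active = activation above its plate's cutoff, the mean activation of tested wells plus 3 SD, cut at about 7.9% in these data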
VP16 Luc act – GAL4-VP16 luciferase reporter activation, counter-screen for SMARCA2 (BRM) activator project, cell-based, pG5luc, luminescence, high throughput; shares compounds with SMARCA2 act; HEK293 GAL4-VP16 pG5luc reporter; scaled: DMSO wells 0%, SAHA wells 100%; activation, % at 9.1 µM; 3,500 tested, 41% active; AID 686939, 2013;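 active = activation above the solvent-only control well mean plus 3 SD, averaged across control plates, cut at about 5.2% in these data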
Numbers without * were called inactive; ? = inconclusive; / = no result shown.

SMILES | MIN6 prolif | Exocytosis inh | GASC-1 inh | SMARCA2 act | ALR inh | M18AAP inhibitor | SMARCA2 conf | VP16 Luc act
CCCCC[C@H](C)N1C[C@H](COCc2ccccc2)Oc2cc(N3CC[C@@H](O)C3)ccc2S1(=O)=O | / | 8 | / | -2 | / | / | / | /
COc1cc(-c2cc(=O)c3c(O)cc(O)cc3o2)ccc1O | 5 | -1 | -7 | / | -10 | 11 | / | /
c1ccc(CCCCc2ccncc2)cc1 | / | -4 | / | -1 | / | / | / | /
CCN(CC)C(=S)SSC(=S)N(CC)CC | -8 | 64* | 0 | 9.2* | 97* | 36* | -9 | 7.0*
Cc1ccc(/C=C(\C#N)c2nc3ccccc3[nH]2)s1 | -3 | -2 | -3 | 10* | 4 | -4 | 19* | 11*
Cc1ccc(N2Cc3ccccc3C2=O)cc1 | -4 | 5 | -13 | 10* | / | 2 | 3 | 5
COC(=O)c1cc(NC(=O)c2c(C)noc2C)ccc1N1CCOCC1 | 2 | 2 | -5 | 9.2* | -8 | -9 | 3 | 0
CCS(=O)(=O)N1Cc2ccccc2CC1C(=O)Nc1ccc(F)c(F)c1 (stereo unspecified) | 0 | 3 | 2 | 15* | -12 | 1 | 8 | 4
Clc1ccc2oc(-c3ccccc3)cc(=NCCCN3CCOCC3)c2c1 | / | 2 | / | 17* | / | 0 | 14* | 5.6*
CCCCNC(=O)C[C@H]1C[C@@]2(C(=O)OC)C(=C[C@H](COCc3ccccc3)O[C@@H]2C)N(Cc2ccc3c(c2)OCO3)C1=O | / | / | / | 1 | / | / | / | /
C/C(=N\N1C(=O)c2ccccc2NC1c1ccccc1)c1ccccc1O (stereo unspecified) | -6 | -2 | 11 | 9.9* | -3 | 2 | 3 | 5.7*
Cc1ccc(S(=O)(=O)c2nc(-c3ccccc3)oc2NCc2cccnc2)cc1 | -3 | 1 | 4 | -4 | 9 | -6 | / | /
c1ccc(-c2ccc3c(n2)CCCN3Cc2ccccn2)cc1 | / | / | / | 8.9* | / | / | 3 | 8.7*
Cc1ccc(S(=O)(=O)n2ccc3c(OCCOCCSCC(NC(=O)OC(C)(C)C)C(=O)O)cccc32)cc1 (stereo unspecified) | -2 | -15 | 2 | -4 | 7 | -7 | / | /
CC(Oc1ccc(Br)cc1)C(=O)O/N=C(\N)c1ccncc1 (stereo unspecified) | -3 | -5 | 5 | 12* | 3 | 3 | -4 | 0
CC(CCN1CCC(C(O)(c2ccccc2)c2ccccc2)CC1)Oc1ccc(C#N)cc1F (stereo unspecified) | / | / | / | 1 | / | / | / | /
CCCN1C(=O)/C(=C/c2ccc(C)s2)SC1=Nc1ccc(OC)cc1 | 1 | 1 | 4 | 0 | -6 | -4 | / | /
C=COCCNC(=O)Nc1ccc(Cl)c(Cl)c1 | 0 | 0 | -2 | 8.2* | -1 | -3 | 1 | 2
COC(=O)c1cccc(NC(=O)Cn2cnc3ccccc3c2=O)c1 | -2 | -3 | 5 | 13* | 5 | -11 | -5 | -3
CCCCOCCCNC(=O)C[C@H]1C[C@@]2(C(=O)OC)C(=C[C@H](C(C)C)O[C@@H]2C2CC2)N(Cc2ccc(Cl)cc2Cl)C1=O | / | / | / | -3 | / | / | / | /
CC(C)NC(=O)NC1CCN(CC(=O)Nc2ccc3c(c2)OCCO3)CC1 | / | / | / | -6 | / | / | / | /
CCCc1cc(C(=O)OC)c2ccccc2n1 | -2 | 3 | 19 | 8.3* | / | -7 | -2 | 1
Fc1ccc(-c2cnc(-c3cccs3)o2)cc1 | 2 | -6 | -6 | 9.2* | 7 | -17 | 10* | 5.4*
Cc1[nH]nc2c1C(c1ccc(Br)cc1)N(c1ccccc1)C2=O (stereo unspecified) | / | / | / | -1 | / | / | / | /
C=C(C)[C@@H]1C2=CC(C(=O)OC)=C(C[C@H](C(=C)C)[C@H]3O[C@H]3C3=C[C@H]1OC3=O)O2 | / | -1 | / | 5 | / | / | / | /
SMILES | MIN6 prolif | Exocytosis inh | GASC-1 inh | SMARCA2 act | ALR inh | M18AAP inhibitor | SMARCA2 conf | VP16 Luc act
CCOC(=O)[C@@]12CCCC=C1N(CCc1ccc(Cl)cc1)C(=O)[C@H]2CC(=O)NCc1ccc(C)o1 | / | / | / | -3 | / | / | / | /
COc1ccc(-n2c(C)c3c(OC)cccc(=O)c3c2C)cc1 | -1 | -2 | 0 | 11* | -4 | 8 | -3 | 1
COc1ccccc1CC(=O)NCCN1C(=O)C2C3C=CC(C3)C2C1=O (stereo unspecified) | / | / | / | -3 | / | / | / | /
CC1(C)Cc2nc3sc(C(=O)NCCCO)c(N)c3cc2CS1 | -2 | 1 | 5 | -1 | / | 16 | / | /
COc1ccc(OC)c(S(=O)(=O)N2CCC(C(=O)Nc3cccc(C)c3C)CC2)c1 | -1 | 0 | -9 | 8.4* | -2 | -5 | -2 | 1
O=C(NN=C1CCCC1)c1n[nH]c2c1CCC2 | -1 | 18 | 7 | -1 | 4 | 3 | / | /
Cc1ccc(CCNC(=O)CCS(=O)(=O)c2cc3c(cc2C)NC(=O)CO3)cc1 | -1 | -4 | 4 | 12* | -8 | 4 | 2 | -1
Cn1c(N)c(C(=O)/C=C/c2ccccc2)c(=O)[nH]c1=O | 1 | -10 | 23 | 12* | -35 | 3 | 8 | 9.4*
CC(C)CSC1=NSC2=NC(=O)/C(=C\c3cccs3)C(=N)N12 | -3 | 1 | 16 | 9.5* | 27 | -5 | -3 | 5.3*
CCOc1ccc(NC(=O)c2nccnc2CO)cc1 | -1 | -4 | 3 | 9.8* | -3 | 3 | 4 | 9.8*
CCC(C)NC(=O)C1(N2C(=O)c3ccccc3C2=O)CCCC1 (stereo unspecified) | / | 0 | / | 8.8* | / | / | 1 | 0
Cc1csc(NC(=O)CN2C(=O)c3ccccc3C2=O)c1C(N)=O | -2 | -7 | -1 | 9.1* | -20 | -1 | 5 | 1
Brc1ccc2nc(-c3ccco3)c(Cc3ccccc3)n2c1 | / | 46 | / | 10* | / | / | 7 | 1
COCc1cc(N2CCN(C(=O)OC(C)(C)C)C[C@@H]2C)ccc1N1CC[C@H](O)C1 | / | / | / | -2 | / | / | / | /
Cn1cc(-c2nnc(-c3ccccc3)o2)c2ccccc21 | 3 | -1 | -7 | 13* | -8 | 5 | 6 | 7.2*
CCCN1CCS(=O)(=O)N(Cc2cn(CC(=O)OCC)nn2)C(C(=O)OC)C1 (stereo unspecified) | / | / | / | 2 | / | / | / | /
C[C@@H]1COc2cc(N3CCCC3)ccc2S(=O)(=O)N1C | / | / | / | -1 | / | / | / | /
